gsp ag = qHTS for Agonist of gsp, the Etiologic Mutation Responsible for Fibrous Dysplasia/McCune-Albright Syndrome: qHTS. gsp mutant cells, cAMP HTRF, 30 min. Potency, µM (series often up to 76.9 µM), usual class: activators. 340,000 tested, 0.13% active; active = well fitted activation curve with a large enough effect; inconclusive = small, poorly fitted or top-dose-only effect, or another doubt; inactive = no such curve, though single readings can be large or run the other way; cell line not stated here;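 also: phosphodiesterase inhibitor Ro 20-1724 added with compounds to block cAMP breakdown; nearly all actives have a fitted effect of over 60% in size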
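Cells in DMEM/10% FBS with G418 were pretreated with compounds in DMSO plus […] (300 uM stock) for 30 min at 37C. cAMP was measured by HTRF (cAMP-d2 plus anti-cAMP antibody-K) after 30 min at room temperature.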
RXFP1 antag = qHTS Assay for Antagonists of the Relaxin Receptor RXFP1; HEK293-RXFP1, relaxin-stimulated cAMP HTRF, 30 min; active compounds read low; AID 1259400, 2018; activity change, negative = inhibition, % at 57.5 µM; 350,000 tested, 0.59% active; Relaxin receptor 1 (Homo sapiens), Q9HBX9;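 active = activity change of -60% or lower, but not beyond a set lower limit; inconclusive = change between -60% and -40%, or beyond the set limit; inactive = change above -40%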
RXFP1 ag = qHTS Assay for Agonists of the Relaxin Receptor RXFP1; HEK293T-RXFP1 cAMP TR-FRET, 30 min; response scale: percent of porcine relaxin response, buffer zero; Potency, µM (doses to about 57.5 µM), usual class: activators; 370,000 tested, 0.3% active; AID 2676, 2010; also: nearly all actives have a fitted effect of over 60% in size
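HEK293 cells stably expressing RXFP1, treated 30 min at 37C with compounds plus PDE4 inhibitor Ro 20174; cAMP measured by HTRF TR-FRET. Normalized to buffer and 29 nM porcine relaxin; EC50 by Hill fit.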
gsp antagonist = qHTS for Antagonists of gsp, the Etiologic Mutation Responsible for Fibrous Dysplasia/McCune-Albright Syndrome: qHTS | gsp-mutant cells, cAMP HTRF, 30 min | 340,000 tested, 0.4% active | Potency, µM (titrated, usually from 76.9 µM), hits mostly inhibitors; calls by dose curve; cell line not stated here;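 also: intracellular cAMP measured with PDE inhibitor Ro 20-1724 present during compound exposure; nearly all actives have a fitted effect of over 65% in size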
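G418-selected cells were plated in DMEM/10% FBS for 16-24 h at 37C, then treated with compounds plus the PDE inhibitor […] (300 uM solution added) for 30 min at 37C. Intracellular cAMP was measured by HTRF after 30 min lysis at room temperature.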
PTHR1 ag = qHTS for PTHR1 Agonists: Primary Screen; Potency, µM (titrated, usually from 115 µM), usual class: activators; AID 743266, 2014; 410,000 tested, 0.075% active; Parathyroid hormone/parathyroid hormone-related peptide receptor (Homo sapiens), Q03431; HEK293 GP2 PTHR1 cells, GloSensor cAMP luminescence, 1 h; also: nearly all actives have a fitted effect of over 55% in size
Target sequence (Q03431 whole entry, looked up): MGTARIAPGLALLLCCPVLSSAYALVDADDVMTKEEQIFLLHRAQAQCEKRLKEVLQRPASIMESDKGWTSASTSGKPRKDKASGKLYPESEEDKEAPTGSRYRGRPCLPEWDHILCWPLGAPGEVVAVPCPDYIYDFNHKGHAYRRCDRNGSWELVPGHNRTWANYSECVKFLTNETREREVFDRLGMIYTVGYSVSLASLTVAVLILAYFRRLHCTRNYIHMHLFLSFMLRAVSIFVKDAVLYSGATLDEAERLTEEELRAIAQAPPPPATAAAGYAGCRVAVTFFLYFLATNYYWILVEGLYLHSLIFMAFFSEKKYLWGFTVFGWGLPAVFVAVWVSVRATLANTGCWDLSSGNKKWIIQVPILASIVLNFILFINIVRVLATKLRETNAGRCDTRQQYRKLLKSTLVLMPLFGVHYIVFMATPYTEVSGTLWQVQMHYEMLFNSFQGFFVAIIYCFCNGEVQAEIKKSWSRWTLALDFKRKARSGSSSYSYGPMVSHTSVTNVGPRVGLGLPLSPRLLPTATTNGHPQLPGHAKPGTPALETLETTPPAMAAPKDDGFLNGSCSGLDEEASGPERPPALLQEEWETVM
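HEK-293-derived GP2 cells expressing PTHR1 and a GloSensor cAMP reporter, 3,000/well, plated overnight, given luciferin plus IBMX (each 0.5 mM as added) for 1 h at 37 °C, then compound for 1 h at 37 °C. Luminescence was read after 15 min at room temperature.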
A number is an active result; . = inactive; ? = inconclusive; / = no result given; [ ] = remark or other dose. Most compounds without a hit are left out; they make up all but 1% or so of the library. Unless noted, calls follow the shape of the dose curve; as a rule, active = well fitted curve in the direction sought with a large enough effect; inconclusive = small, poorly fitted or top-dose-only effect, or another doubt; inactive = no such curve, though single readings can be large; an effect the other way counts as inactive or inconclusive.

SMILES	gsp ag	RXFP1 antag	RXFP1 ag	gsp antagonist	PTHR1 ag
Cc1nc(-c2ccc(S(=O)(=O)N3CCN(c4cc(Cl)ccc4C)CC3)cc2)co1	/	/	.	/	.
CCOc1ccc(-c2nc(SC(C(C)=O)C(=O)N(C)C)c3c(=O)n(C)c(=O)n(C)c3n2)cc1 (centres undefined)	/	.	.	/	.
CC(=O)Nc1ccc(NC(=O)CSc2ccc3nnc(-c4cccnc4)n3n2)cc1	?	.	8.9µM	.	.
CCC(CC)C(=O)Nc1ccccc1C(=O)OCc1cc(=O)n2nc(C3CCCCC3)sc2n1	/	.	.	/	.
O=C(NC(Nc1nc2ccc([N+](=O)[O-])cc2s1)(C(F)(F)F)C(F)(F)F)c1ccccc1Cl	.	.	.	25µM	.
Cc1cccnc1CN1CCN(C(=O)c2cc(COc3ccc4ncccc4c3)on2)CC1	.[15.4 µM]	.	.	31.6µM	.
CCOC(=O)c1ccc(NC(=O)C(CC)Sc2nncn3c2cc2oc(C)cc23)cc1 (centres undefined)	/	-79	.	/	.
Cc1cccc(C)c1-n1cccc1/C=C1/C(=N)N2C(=NC1=O)SN=C2S(C)(=O)=O	.[15.4 µM]	-108	.	?	.
COc1cc([N+](=O)[O-])ccc1NC(=O)COC(=O)c1n[nH]c2ccccc12	.[15.4 µM]	.	.	40µM	.
CN1/C(=C/C(=O)c2nc(S(C)(=O)=O)ncc2Cl)C(C)(C)c2ccccc21	.	-69	.	.	.
COc1cccc2sc(N(Cc3cccnc3)C(=O)C3CCCCC3)nc12	/	.	.	/	.
Cc1ccc(N=Cc2cc3c(cc2O)OC(N)=C(C#N)C3c2ccccc2)cc1 (centres undefined)	.	-69	.	?	.
Cc1c(Cl)cccc1NC(=O)CC(c1cccs1)N1Cc2ccccc2C1=O (centres undefined)	/	/	.	/	.
O=C(O)c1cc(-c2ccccc2)nc(-c2ccccc2)c1	.	.	.	32µM	.
COc1ccc(-n2c(Cc3cccs3)nnc2SCC(=O)Nc2ccc3c(c2)OCCO3)cc1	.	.	.	32µM	.
COc1ccccc1C(=O)Nc1cccc(OCc2cc(=O)n3c(C)csc3n2)c1	/	/	.	/	.
O=C(CCc1ccccc1)N(Cc1cccnc1)c1nc2c(F)cc(F)cc2s1	/	-86	.	/	.
CCOc1ccc(S(=O)(=O)N(C(=O)c2ccco2)c2cc3sc(=O)oc3c3ccccc23)cc1	.	-68	.	.	.
COc1cc(C(=O)NCC(c2ccc(N(C)C)cc2)N2CCc3ccccc32)cc(OC)c1OC (centres undefined)	/	.	.	/	.
Cc1ccc2[nH]c3c(=O)n(N)c(C)nc3c2c1	.[15.4 µM]	.	.	.	.
COc1ccc(CCNC(=O)c2cc(-c3ccc(C)c(C)c3)nc3ccccc23)cc1OC	/	.	.	/	.
O=C(c1ccc2c(c1)N(Cc1cccc(Cl)c1)C(=O)c1ccccc1S2(=O)=O)N1CCC(Cc2ccccc2)CC1	/	.	.	/	.
CCN(CC)S(=O)(=O)c1ccc2c(c1)N(CC(=O)Nc1cccnc1Cl)C(=O)CO2	?	.	12.6µM	.	.
CCCCCCCCCCCCCCCCCCN(C)C	/	.	/	/	/
CCSc1nnc(NC(=O)C(C)(C(F)(F)F)C(F)(F)F)s1	.	.	.	22µM	.
SMILES	gsp ag	RXFP1 antag	RXFP1 ag	gsp antagonist	PTHR1 ag
COCc1nnc(NC(=O)c2ccc(S(=O)(=O)N3CCCc4ccccc43)cc2)o1	.[15.4 µM]	.	.	.	.
Oc1cc2ccccc2cc1-c1n[nH]c(=S)o1	.	.	.	28.2µM	.
C/C=C1\[C@H]2C=C(C)C[C@]1(N)c1ccc(=O)[nH]c1C2	/	.	/	/	/
Cc1ccc2nc(N(CCCN(C)C)C(=O)c3ccc(S(=O)(=O)N4CCc5ccccc5C4)cc3)sc2c1	.[15.4 µM]	-65	.	.	.
CC(=O)NC(c1ccc(Cl)cc1Cl)c1ccc2cccnc2c1O (centres undefined)	.	/	.	.	.
COc1cccc(CN2CC(C(=O)NCc3cccc(N4CCCC4)c3)CCC2=O)c1 (centres undefined)	.	.	.	3.2µM	.
CC(NC(=O)Nc1nnc(C(F)(F)F)s1)(C(F)(F)F)C(F)(F)F	?	.	.	6.3µM	.
O=C(NCCc1csc(-c2ccc(F)cc2)n1)c1cccs1	/	-61	.	/	.
CCC1CN(C(=O)Nc2cccc3c2CCCC3)c2cc(C)ccc2O1 (centres undefined)	/	-73	.	/	.
COc1ccc(OC)c(-c2nc(C(=O)NCC3CCCO3)cc3c2[nH]c2ccccc23)c1 (centres undefined)	/	/	.	?	.
COc1ccc(NC(=O)CSc2nnc(Cc3cccs3)n2-c2ccc(C)cc2)cc1	.	.	.	32µM	.
Cc1nnc(NC(=O)CSc2cn(Cc3ccccc3)c3ccccc23)s1	15.8µM	.	.	.	.
O=C(CN(C(=O)c1csnn1)c1ccc(Cl)cc1)NC1CCCC1	.	.	.	.	.
O=C(CSc1ccc2nnc(-c3ccncc3)n2n1)Nc1ccc2c(c1)OCO2	16µM	/	.	.	.
Cc1ccc(C(=O)N/N=C\c2ccc([N+](=O)[O-])o2)cn1	8.9µM	.	.	.	.
CC(C)(C)C(=O)NC(=S)NNC(=O)c1sc2ccccc2c1Cl	.	?	.	50µM	.
CC(C)Oc1cccc(C(=O)C2CCCN(Cc3cnc(N4CCOCC4)s3)C2)c1 (centres undefined)	.	-64.6	.	.	.
O=C(NCC1CCCO1)c1ccc(Cn2c(=S)[nH]c3ccccc3c2=O)cc1 (centres undefined)	.[15.4 µM]	?	.	.	.
O=C1CC(c2ccc(Cl)cc2)CC(=O)N1	/	.	/	/	/
COC(=O)c1ccc(/C=C/C(=O)OCC(=O)Nc2sccc2C(N)=O)cc1	.	?	/	28µM	.
O=C(Nc1cccc(C(=O)N2CCN(c3ccc(F)cc3)CC2)c1)c1nsc2ccccc12	/	.	.	/	.
Cc1ccc(C)c(NC(=O)C2CCN(S(=O)(=O)c3c(C)noc3/C=C/c3cccs3)CC2)c1	/	.	.	/	.
O=C(COC(=O)c1n[nH]c2ccccc12)Nc1ccc(Cl)cc1[N+](=O)[O-]	.	-75	.	.	.
CCOCCCNC(=O)c1ccc(Cn2c(=S)[nH]c3c([nH]c4ccc(OC)cc43)c2=O)cc1	.	.	.	.	.
CCN1CCCC1CNC(=O)c1ccc2c(c1)N(Cc1cccc(Cl)c1)C(=O)c1ccccc1S2(=O)=O (centres undefined)	.	.	.	.	.
CCCOC(=O)c1ccc(-c2c(C)noc2-c2ccc(OC)cc2O)o1	.	.	.	32µM	.
O=C(NC(NNc1ccc([N+](=O)[O-])cc1)(C(F)(F)F)C(F)(F)F)c1ccccc1Cl	.	.	.	.	.

Screening data deposited in PubChem by National Center for Advancing Translational Sciences (NCATS).
